# Several values for one entry are separate records, joined by “and”; a condition that tells them apart may be missing. Equal values may be shown once. Screen size: about 6,400 compounds; about 610 (9.5%) were called active. The full list was thinned out, with actives kept by preference. Values without a mark were called inactive. Cut-off read from the data, not from the text of the source: active = activity change below about -70%; inconclusive = no clear call, values can overlap the other calls; inactive = above that. *1 amine or outer side, *2 acyl side, *3 side chain or, on linkers, in order; H or OH if unused. Where a SMILES comes first, the peptide text is derived from it. Bridges are numbered along the chain shown (N, C = ends). [ ]: non-standard residue; d: D form. The star is where a group is joined. ξ: configuration not given here. pTerphenylCO(4''-OnC5H11) = CCCCCOc1ccc(-c2ccc(-c3ccc(C(=O)*)cc3)cc2)cc1; ξOrn(4,5-diOH) = O=C(C(CC(O)C(O)N[*:3])N[*:1])[*:2]; ξhTyr(βξ-OH,γξ-OH) = NC(C(=O)O)C(O)C(O)c1ccc(O)cc1; ξPro(3ξ-OH,4ξ-Me) = CC1CNC(C(=O)O)C1O; Hyp = O=C(O)[CH]1C[CH](O)CN1
# Experiment: Toxoplasma gondii ME49Luc growth in HeLa cells, luciferase, no IFN-y, primary screen (AID 1259421)
# Conditions: T. gondii ME49Luc in HeLa, 72 h, hits give low values, concentration not given here
row,SMILES,"activity change, negative = inhibition"
1,CCCCC#Cc1nc(NC)c2ncn(C3OC(CO)C(O)C3O)c2n1 (stereo unspecified),-3.28%
2,COc1cc2ncnc(Oc3cccc(NC(=O)Nc4cc(C(C)(C)C(F)(F)F)on4)c3)c2cc1OC,-78.4% (active)
3,"CCCCCOc1ccc(-c2ccc(-c3ccc(C(=O)NC4CC(O)C(O)NC(=O)C5C(O)C(C)CN5C(=O)C(C(C)O)NC(=O)C(C(O)C(O)c5ccc(O)cc5)NC(=O)C5CC(O)CN5C(=O)C(C(C)O)NC4=O)cc3)cc2)cc1 (stereo not drawn) ({pTerphenylCO(4''-OnC5H11)}-[ξOrn(4,5-diOH)]T[Hyp][ξhTyr(βξ-OH,γξ-OH)]T[ξPro(3ξ-OH,4ξ-Me)]; lactam 1-C; configuration not given here)",-6.09%
4,CCCNC(=O)Nc1ccc(Oc2ncnc3cc(OC)c(OC)cc23)cc1Cl,6.99%
5,CC(=O)OCC(=O)[C@@]1(O)[C@@H](C)CC2C3CCC4=CC(=O)C=C[C@]4(C)[C@@]3(F)[C@@H](O)C[C@@]21C (stereo partly specified),-12.5%
6,O=C(O)CC/C=C\CC[C@@H]1[C@@H](N2CCCCC2)[C@@H](O)C[C@@H]1OCc1ccc(-c2ccccc2)cc1,-4.54%
7,C=C1c2c(Cl)ccc(O)c2C(=O)C2C(=O)[C@]3(O)C(=O)C(C(N)=O)C(=O)[C@@H](N(C)C)[C@@H]3[C@@H](O)[C@H]12 (stereo partly specified),-9.94% and 7.28%
8,COc1cc(/C=C/C(=O)O)cc(OC)c1O,-2.18%
9,Cc1cc(N2CCOCC2)ccc1Nc1nc(NC2CCCCC2)c2[nH]cnc2n1,-50.9%
10,COC1C(O)C(CO)OC1n1cnc2c(NC3CCCCC3)ncnc21 (stereo unspecified),10.5%
11,CS(=O)c1ccc(-c2nc(-c3ccc(F)cc3)c(-c3ccncc3)[nH]2)cc1 (stereo unspecified),-85.1% (active) and -89.6% (active)
12,O=C1c2ccccc2C(Cc2ccnc(F)c2)(Cc2ccnc(F)c2)c2ccccc21,21.9% and 12.1%
13,O=C(CO)C(O)C(O)C(O)CO (stereo unspecified),2.77%
14,CCn1c(=O)[nH]c2cc(Cl)c(Cl)cc21,-80.8% (active) and -78.6% (active)
15,CC1(O)CC(c2nc(-c3ccc4ccc(-c5ccccc5)nc4c3)c3c(N)nccn23)C1 (stereo unspecified),-27.9%
16,C=C1c2cccc(O)c2C(=O)C2C(=O)[C@]3(O)C(=O)C(C(N)=O)C(=O)[C@@H](N(C)C)[C@@H]3[C@@H](O)[C@H]12 (stereo partly specified),-67.5% and 19%

# Reference: PubChem BioAssay AID1259421 (Broad Institute, 2018)
